Laboratory results published in PubChem BioAssay AID740 (SRMLSC, 2007).
Hit rate of the full screen: of about 96,000 compounds, about 65 (0.07%) were called active. What follows is part of a selection rich in actives, with near analogues and random picks from the rest. A number with no mark means an inactive call. Rule as the data show it: active = inhibition above about 25%; inactive = the rest.

Assay: unspecified inhibition readout at 50 µM (AID 740)
Conditions: unspecified screen; stronger effect = higher value
For CCN(CC)CCNc1ncnc2c1sc1nc(N3CCOCC3)c3c(c12)CC(C)(C)SC3, the inhibition was “inactive”.
For CC(c1ccco1)N(C(=O)COc1ccc(Cl)cc1)c1ccccn1 (stereo not given), the inhibition was 32.6% (active).
With COc1ccc(NC(=O)N2CCn3c2nc2ccccc23)cc1 the inhibition was 1.52%.
With CCN(CC)c1ccc(NC(=O)c2cc(Cl)ccc2OC)cc1 the inhibition was “inactive”.
With COc1ccc(C(=O)OCC(=O)Nc2ccc(OC(F)F)cc2)c(OC)c1 the inhibition was “inactive”.
In the case of O=C1CC(C(=O)Nc2ccccc2)C2(CCCCC2)O1 (stereo not given), the inhibition is reported as 1.6%.
In the case of CC(=O)Nc1ccc2c(c1)nc(CCN1CCOCC1)n2C, the inhibition is reported as “inactive”.
With C=CCSc1nnc(-c2ccc(Cl)cc2Cl)o1 the inhibition was 37.9% (active).
COc1ccc(-c2nc3nc(C)c(Cc4ccccc4)c(=O)n3[nH]2)cc1 gave an inhibition of 10.2%.
With O=C(NCCc1cccs1)C1CC(c2ccc([N+](=O)[O-])cc2)=NO1 (stereo not given) the inhibition was 1.33%.
For CC(C)(C)c1ccc(OCCn2ccccc2=O)cc1, the inhibition was 25.3% (active).
With Cc1ccc(/C=C/C(=O)c2c(C)cc(C)[nH]c2=O)cc1 the inhibition was 35.2% (active).
For COc1ccc(S(=O)(=O)Nc2cc(C)c(O)cc2C(C)C)cc1, the inhibition was “inactive”.
With Clc1cccc(CSc2nnc([C@@H]3CCCN3)o2)c1 the inhibition was “inactive”.
For O=C(CSc1ncccc1C(=O)O)NCCC1=CCCCC1, the inhibition was “inactive”.
For Cc1cc2oc(C(=O)Nc3cccnc3)c(C)c2cc1C, the inhibition was “inactive”.
With CN1c2ccccc2C(O)=C(C(=O)Nc2ccccc2)S1(=O)=O the inhibition was “inactive”.
Work on C=CCOc1ccc(/C(CC)=N/O)c(OC)c1 yielded an inhibition of 1.57%.
Work on COc1cc(C2C(C#N)=C(C)NC3=C2C(=O)c2ccccc23)cc(OC)c1OC (stereo not given) yielded an inhibition of 3.83%.
In the case of COc1cc(C(=O)N2CCC(c3nc(-c4cccnc4)no3)CC2)cc(OC)c1OC, the inhibition is reported as “inactive”.
CCn1cc(C(=O)O)c(=O)c2cc(F)c(N3CCN(C(=O)Nc4ccccc4)CC3)cc21 showed an inhibition of 1.47%.
With CCC(C)NC(=O)Cn1nc([N+](=O)[O-])c(Cl)c1C (stereo not given) the inhibition was 0.92%.
With NC(=O)c1c(NC(=O)CSc2nnc(-c3ccco3)n2-c2ccccc2)sc2c1CCC2 the inhibition was “inactive”.
In the case of Cc1ccc(C2NC(=O)NC3=C2CCc2ccccc23)cc1 (stereo not given), the inhibition is reported as 85.8% (active).
In the case of COc1cccc(NS(=O)(=O)c2ccc3[nH]cc(C(=O)NCCC(C)C)c(=O)c3c2)c1, the inhibition is reported as 1.2%.
Work on O=C(CSc1nnc(Cc2ccccc2)n1Cc1ccco1)NC1CCCC1 yielded an inhibition of 4.05%.
O=C(c1cc(-c2ccc(Cl)cc2)n(-c2cc(Cl)ccc2Cl)n1)N1CCOCC1 showed an inhibition of 2.27%.
Molecule O=c1c2ccccc2nc2c3ccccc3c(NCc3ccco3)nn12 has an inhibition of 0.85%.
In the case of Cc1noc(C)c1CSc1nc2sc(C)c(C)c2c(=O)n1-c1ccccc1, the inhibition is reported as 6.13%.
With CCCCCC(O)CCc1n[nH]c(=S)n1-c1ccccc1 (stereo not given) the inhibition was “inactive”.
For C=CCSc1nnc(-c2cccnc2)o1, the inhibition was 33.1% (active).
With Cc1ccc(/C=C2/SC(=S)N(CC(=O)Nc3ncc(Cc4ccc(C)cc4)s3)C2=O)cc1 the inhibition was 0.58%.
With Cc1nc2ccc(NC(=O)C3CCN(S(=O)(=O)c4cccs4)CC3)cc2s1 the inhibition was 30.7% (active).
For Cc1cc(C(=O)CSc2nnnn2-c2ccc(Cl)cc2)c(C)n1CC1CCCO1 (stereo not given), the inhibition was 0.29%.
Molecule c1ccc(CSc2nnnn2-c2cccc3ccccc23)nc1 has an inhibition of 3.06%.
In the case of COc1ccc(OC)c(-n2c(SCC(=O)Nc3cc(C)on3)nnc2-c2c[nH]c3ccccc23)c1, the inhibition is reported as 25.7% (active).
In the case of CN(C)c1cccc(C(=O)Nc2ccc3nc4n(c(=O)c3c2)CCCCC4)c1, the inhibition is reported as 26.5% (active).
With COc1ccc(C(=O)C(CN2CCOCC2)c2ccccc2)cc1 (stereo not given) the inhibition was 41.7% (active).
With CN1CCN(c2nc(-c3ccc(Br)cc3)nnc2-c2ccccc2)CC1 the inhibition was “inactive”.
In the case of CSc1nnc(-c2ccc(Cl)cc2Cl)o1, the inhibition is reported as 7.66%.
For COC(=O)Cn1cc(C(=O)OC)c2ccccc21, the inhibition was “inactive”.
With COc1ccc(C2NC(=S)NC3=C2CCc2cc(OC)ccc23)cc1 (stereo not given) the inhibition was “inactive”.
With CCCCOc1cccc(NC(=O)CSc2nccn2C)c1 the inhibition was “inactive”.
For CCS(=O)(=O)Nc1cccc(-c2nc3cccnc3s2)c1C, the inhibition was 28.6% (active).
In the case of Cc1ccc(CSc2nnc(-c3cccnc3)o2)cc1, the inhibition is reported as “inactive”.
In the case of O=C(O)c1ccc(CSCc2ccccc2F)o1, the inhibition is reported as “inactive”.
Work on CCOC(=O)C1C(=O)NC(c2ccccc2)=NC1c1ccc(C(C)C)cc1 (stereo not given) yielded an inhibition of 1.01%.
With CC(NC(=O)c1ccc(NS(C)(=O)=O)cc1)c1ccccc1 (stereo not given) the inhibition was 1.26%.
For Cn1ccnc1SC(=O)N1c2ccccc2Sc2ccccc21, the inhibition was “inactive”.
In the case of Nc1nc(Nc2cccc(C(F)(F)F)c2)nc(C(F)(F)F)n1, the inhibition is reported as “inactive”.
